HPGD block: blocks human HPGD enzyme activity; P15428; purified HPGD, NADH fluorescence kinetic, PGE2 substrate; Potency, µM, for the others: at the highest dose activity change, negative = inhibition, hits mostly inhibitors; 150,000 compounds, 4.3% hits; AID 894; also: potency is read from the fitted curve at half-maximal effect
Target sequence (P15428 whole entry, looked up): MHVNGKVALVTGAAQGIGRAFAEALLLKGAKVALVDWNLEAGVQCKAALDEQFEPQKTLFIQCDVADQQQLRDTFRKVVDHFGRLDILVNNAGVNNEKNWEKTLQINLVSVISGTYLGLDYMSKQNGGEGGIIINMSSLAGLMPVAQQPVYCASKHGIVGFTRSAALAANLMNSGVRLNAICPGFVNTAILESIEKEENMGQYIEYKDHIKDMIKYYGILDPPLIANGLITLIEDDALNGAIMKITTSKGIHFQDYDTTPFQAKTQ
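20 nM HPGD preincubated 15 min at room temperature with compound in 50 mM Tris-HCl pH 8, 0.01% Tween 20. Started with 1 mM NAD+ and 30 uM prostaglandin E2; NADH fluorescence (360/450 nm) read 5 times over 30-s intervals, last minus first.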
Lamin A splicing: changes lamin A minigene splicing in HeLa cells; HeLa LMNA splicing GFP/RFP minigene ratio, 48 h; Potency, µM (highest dose often 46.1 µM), without a hit: top-dose ratio change, negative = inhibition, hits mostly inhibitors; 200,000 compounds, 0.01% hits; AID 1487; active = well fitted inhibition curve with a large enough effect in the signal ratio, with a control signal flat, not every such curve was filed as active; inconclusive = small, poorly fitted or top-dose-only effect, or effect the other way, or a change in a side signal; the % refers to the signal ratio; also: potency is read from the fitted curve at half-maximal effect
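S3 HeLa cells stably expressing lamin A-EGFP splicing minigene plus DsRed2, 600 cells/well, 48 h compound exposure at 37C. Laser-scanning cytometry; analysed as GFP (500-530 nm)/RFP (575-640 nm) total intensity ratio; 0.5% DMSO vehicle.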
ALDH1A1 inh: inhibitors of human aldehyde dehydrogenase 1A1; Potency, µM (titrated, usually from 75.3 µM), without a hit: top-dose activity, negative = inhibition, hits mostly inhibitors; Purified ALDH1A1, NADH fluorescence, propionaldehyde substrate; P00352; AID 1030; 220,000 compounds, 7.3% hits;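 also: potency is read from the fitted curve at half-maximal effect; plate controls were no enzyme wells and a reference inhibitor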
Target sequence (P00352 whole entry, looked up): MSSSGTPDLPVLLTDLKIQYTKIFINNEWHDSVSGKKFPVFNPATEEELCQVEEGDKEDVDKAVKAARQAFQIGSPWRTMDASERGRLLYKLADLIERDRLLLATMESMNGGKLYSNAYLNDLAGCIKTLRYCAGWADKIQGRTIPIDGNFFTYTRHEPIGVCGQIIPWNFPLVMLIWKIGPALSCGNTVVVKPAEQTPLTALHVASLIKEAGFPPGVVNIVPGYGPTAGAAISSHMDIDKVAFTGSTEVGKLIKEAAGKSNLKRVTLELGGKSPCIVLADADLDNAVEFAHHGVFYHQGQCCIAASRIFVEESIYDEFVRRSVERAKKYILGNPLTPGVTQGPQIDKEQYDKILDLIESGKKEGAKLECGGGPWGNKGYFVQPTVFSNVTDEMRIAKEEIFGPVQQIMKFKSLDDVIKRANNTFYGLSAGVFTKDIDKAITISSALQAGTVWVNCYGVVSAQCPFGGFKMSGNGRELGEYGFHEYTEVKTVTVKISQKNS
PNC assembly inh: perinucleolar compartment assembly inhibition | AID 2417 | 140,000 compounds, 3.1% hits | PC3M PTB-GFP, PNC prevalence imaging, 16 h; hits give low values | activity change (PNC), negative = inhibition, % at 10 µM;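 active = readout at or below -70, meaning at least 70% loss of cells showing the perinucleolar compartment, a nuclear body marking cancer cells; inconclusive = readout between -30 and a set limit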;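 also: plate controls were DMSO wells for no effect and camptothecin positive control wells for full effect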
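Compounds are pinned in duplicate onto adhered PC3M cells stably expressing GFP-tagged PTB and incubated 16 h at 37 C. Cells are then fixed, nuclei stained with Hoechst, and PNC-positive cells counted.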
KinaseGlo FLuc: Kinase-Glo luciferase inhibition (counter-screen) | Kinase-Glo luciferase, ATP luminescence, 8 min | 200,000 compounds, 0.28% hits | Potency, µM (doses to about 38.3 µM), for the others: at the highest dose activity change, negative = inhibition, most hits filed as inhibitors | AID 1379; active = well fitted inhibition curve with a large enough effect; inconclusive = small, poorly fitted or top-dose-only effect; also: potency is read from the fitted curve at half-maximal effect; nearly all actives have a fitted effect of over 60% in size
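Luminescence was the read-out, taken after 8-minute incubation at ambient temperature. Luciferase turned over luciferin with 10 uM ATP in imidazole pH 7.2 buffer containing KCl, MgCl2, Tween 20 and BSA.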
* = called active by the depositor; ? = inconclusive; . = no result given; [ ] = remark or other dose. Shown are actives, neighbours in structure and some others; about 10% of the full set was active somewhere. Unless noted, calls follow the shape of the dose curve; as a rule, active = well fitted inhibition curve with a large enough effect (not every such curve was filed as active); inconclusive = small, poorly fitted or top-dose-only effect, or another doubt; inactive = no such curve, though single readings can be large or run the other way. Unless noted, % is scaled to controls: 0 for no effect and ±100 for the full control effect.

SMILES	HPGD block	Lamin A splicing	ALDH1A1 inh	PNC assembly inh	KinaseGlo FLuc
O=C1N=C(N2CCOCC2)S/C1=C/c1cccs1	-13.8%	-1.2%	-0.1%	-7.6	-5.2%
CSC(=NNC(=O)c1ccc(O)cc1)SC	15.8µM*	12.2%	-9.2%	50.5	?
O=C(c1ccncc1)N1CCC2(CCN(Cc3nccs3)CC2)CC1	-3.2%	.	6.8%	.	-0.6%
CC1Cc2ccccc2N1C(=O)CN1C(=O)C(=O)N(Cc2ccccc2)C1=O (stereo not drawn)	-21.1%	14.7%	31.6µM*	5.4	-7.3%
O=C(NCc1ccco1)C12CN(Cc3ccccc3)CC1C(c1ccc([N+](=O)[O-])cc1)=NO2 (stereo not drawn)	-12.8%	4.4%	3.98µM*	-1.0	2.6%
O=c1cc(CO)oc(C(Nc2ccccn2)c2ccc(F)cc2)c1O (stereo not drawn)	-21.7%	-17.6%	8.91µM*	?	0.5%
CC(Oc1ccccc1F)C(=O)/C=C/N(C)C (stereo not drawn)	28.2µM*	?	18.7%	-13.2	-0.9%
CC[C@@H](c1ccc2cc(O)ccc2c1)C(C)(C)C(=O)O	-6.3%	.	-6.3%[13.5 µM]	.	-4.9%[7.66 µM]
CC(C(=O)NCc1ccccc1)N1Cc2ccccc2C1=O (stereo not drawn)	.	0.3%[46 µM]	.	.	.
CC(NC(=O)c1ccc(Br)s1)C1CCCO1 (stereo not drawn)	31.6µM*	0.9%	?	4.9	-5.2%
CO[C@H]1COC(=O)C/C=C\[C@H](C)[C@@H](OC)COC(=O)C/C=C\[C@@H]1C	.	.	1.9%[13.5 µM]	.	.
CCN1C(=O)CC(N2CCN(c3ccc(C(=O)c4ccccc4)cc3)CC2)C1=O (stereo not drawn)	22.4µM*	?	?	8.2	-2.9%
CCCCc1ncc(CN2CCC(CC3CCCCO3)(C(=O)OCC)CC2)[nH]1 (stereo not drawn)	.	.	-2.1%	.	0.2%
COc1ccc(OCC(=O)N/N=C/C=C/c2ccccc2)cc1	-7.2%	0.3%	5.8%	-115.1*	-4.6%
Cc1cc(C(=O)N2CCN(c3ccccc3)CC2)c2c(C)nn(-c3cccc(F)c3)c2n1	.	-10.7%[46 µM]	.	.	.
CCN(CC)CCCC(C)Nc1nc(C)cc(Nc2ccc3nc(C)cc(N)c3c2)n1 (stereo not drawn)	-7.9%	.	-10.5%	.	0.3%
CC1=NN(c2ccc(C(=O)OC(C)C)cc2)C(=O)/C1=C\C=C\c1ccco1	-22.6%	-5.5%	?	365.7	-13.9%
CCOC(=O)c1cc(-c2ccccc2)n(CCC(=O)NC2CCCCC2)c1C	.	21.7%[46 µM]	.	.	.
COc1ccccc1CNC(=O)c1cnn2c(C)c(Cc3ccc(F)cc3)c(C)nc12	.	-2.1%[46 µM]	.	.	.
CC(=O)NCCC(Cc1ccccc1)c1ccco1 (stereo not drawn)	-10.7%	-6.1%	-6.5%	-100.0*	-3.0%
COc1ccccc1NC(=S)NCc1ccccn1	-3.9%	-3.4%	-5.7%	27.1	-3.6%
CSc1ccc2c(c1)N(CCCN(C)C)c1ccccc1S2	-4.0%	.	18.6%[13.5 µM]	.	-1.8%[7.66 µM]
O=C(c1cccc(F)c1)N1CCC(N2CCOCC2)CC1	-8.4%	2.0%	14.1µM*	1.0	19.3%
Cc1noc(/C=C/c2nn(C)cc2Cl)c1[N+](=O)[O-]	.	.	8.91µM*	.	.
CCSCc1nnc(SCC(=O)Nc2cccc(SC)c2)n1C	-18.7%	2.7%	20µM*	8.3	2.2%
SMILES	HPGD block	Lamin A splicing	ALDH1A1 inh	PNC assembly inh	KinaseGlo FLuc
COC(=O)c1sccc1NC(=O)CSc1nnnn1-c1ccccc1F	-15.9%	?	14.1µM*	?	-3.5%
Oc1ccc(Cl)cc1-c1cc(-c2ccccc2)n[nH]1	15.8µM*	?	3.6%	-12.0	3.4%
C=CCc1cc(C(=O)N2CCCCC2)ccc1O	3.98µM*	?	?	-81.4*	-2.3%
CCCCOc1cc(C[C@@H]2CNC(=O)N2)ccc1OC	-1.2%	.	-6.8%	.	0.6%
Nc1ncnc(Sc2ccc(Cl)cc2)c1[N+](=O)[O-]	-4.8%	?	3.7%	-103.0*	-1.7%
COc1cccc(/C=N/NC(=S)Nc2cccc(C(=O)O)c2)c1	.	.	31.6µM*	.	-0.7%
CC1CCN(CCC(=O)N2CCCc3c2c(=O)oc2ccc(O)cc32)CC1	-1.0%	?	2.24µM*	-7.8	-0.5%
COc1cccc(-c2noc(C3CCCN(C(=O)Cc4ccccc4)C3)n2)c1 (stereo not drawn)	-0.7%	-12.0%	12.6µM*	-16.4	0.3%
Oc1ccc([C@@H]2CNCCc3c2cc(O)c(O)c3Cl)cc1	-0.5%	.	-11.9%	.	1.5%
CC1Cc2cc(S(=O)(=O)NCCc3ccccc3)ccc2N1C(=O)C1CCC1 (stereo not drawn)	.	-8.0%[46 µM]	.	.	.
COc1ccc(C(=O)NNC2=CC(=O)CC(C)(C)C2)cc1	0.0%	-7.2%	-3.1%	-7.7	-2.9%
CCCCOCC1CN(c2ccccc2)C(=O)CS1 (stereo not drawn)	-5.4%	-2.5%	12.6µM*	4.5	3.2%
COc1cc([N+](=O)[O-])ccc1NC(=O)N1CCN(c2cc(-c3noc(C)n3)ccc2C)CC1	.	5.9%[46 µM]	.	.	.
O=[N+]([O-])c1ccc(Oc2ccc(-c3cnc4ccccc4n3)cc2[N+](=O)[O-])cc1	-9.8%	?	-6.3%	21.5	-0.4%
CCOc1ccc(CNC(=O)c2cnc3sc(N4CCOCC4)nn3c2=O)cc1OC	.	12.0%[46 µM]	.	.	.
O=C1C(NS(=O)(=O)c2ccc(Cl)cc2)=C(N2CCCCC2)C(=O)c2ccccc21	-17.2%	-14.2%	8.91µM*	?	-16.1%
CC(=O)Nc1ccc2c(c1)ncn2C	6.4%	-1.7%	35.5µM*	3.4	-2.6%
O=C1CCN(c2ccc([N+](=O)[O-])cc2F)CC1	.	0.7%[46 µM]	8.91µM*	.	-1.9%
O=C(c1cccs1)N1CCOCC1	-15.0%	0.5%	-3.2%	19.0	2.3%
Cc1cc(/C=C2\SC(=S)N(Cc3ccco3)C2=O)c(C)n1-c1ccccc1	?	?	0.0891µM*	-21.7	-6.0%
O=C1[C@H]2[C@@H](C(=O)N1c1cccc3ccccc13)C1(C(=O)c3ccccc3C1=O)N1CCC[C@@H]21	-12.6%	4.4%	11.2µM*	?	9.8%
CC(C)NC(=O)c1cnc(N2CCN(c3ccccn3)CC2)c2ccccc12	?	?	31.6µM*	4.5	0.8%
CCCCNS(=O)(=O)c1cccc(S(=O)(=O)N2CCCC2)c1	-4.3%	-8.4%	14.1µM*	2.0	0.9%
CCOC(=O)c1c(NC(C)=O)sc2c1CCC(C=O)=C2Sc1ccccc1	35.5µM*	-15.0%	5.01µM*	33.1	-1.9%
COC(=O)c1nnc(C(=O)NCc2ccccc2)c2[nH]c3ccccc3c12	-19.9%	.	-1.3%	.	1.4%
NC(=O)C[C@@H](N)c1nn[nH]n1	-5.1%	.	4.1%[13.5 µM]	.	-3.1%[7.66 µM]
CCOC(=O)c1c(C)c(C(=O)N2CCCCCC2)c(C)n1CC	12.6µM*	-14.2%	0.1%	22.9	-2.4%
O=C1NC(=S)S/C1=C1\Sc2ccccc2N1CCCS(=O)(=O)O	25.1µM*	9.5%	25.1µM*	-6.5	1.2%
O=S(=O)(O)c1ccccc1	-6.0%	.	-7.5%	.	.
S=C(S)NCCCn1ccnc1	-9.7%	.	-3.9%[13.5 µM]	.	-1.6%[7.66 µM]

Source: PubChem
